# Rows were chosen to be rich in hits. Some 21% of all compounds tested hit in one or more screens of this group.
# Pf growth 96h – P. falciparum growth inhibition at 96 hour, primary screen for plastid delayed-death inhibitors | P. falciparum luciferase reporter growth, 96 h | Potency, µM (doses to about 28.7 µM), for the others: top-dose activity change, negative = inhibition, hits mostly inhibitors | actives 6.9% (n = 320,000); note: potency is the fitted concentration of half-maximal effect; % is set by controls: 0 for no effect and ±100 for the full control effect
#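 Parasite growth measured via integrated firefly luciferase reporter in P. falciparum. Infected erythrocytes at 2% hematocrit, 0.05% parasitemia final were treated 96 hours at 37 C under 5% CO2, and luminescence was read.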
# Cycloheximide cs – affects cycloheximide protein synthesis inhibition readout, counter-screen | cell reporter, cycloheximide protein synthesis inhibition counterscreen | max response, % | actives 12% (n = 300,000) | AID 2314; in the data active = max response mostly above about 13%, no sharp cut-off; inactive = mostly below about 14%; note: read at 38.3 µM for the half of the compounds with a filed dose; 0% is about no effect
# HCV inh – blocks hepatitis C virus; Potency, µM (top dose mostly 41.8 µM), without a hit: top-dose activity change, negative = inhibition, hits mostly inhibitors; Huh7.5.1 HCVcc-Cre infection, luciferase reporter, 44 h; actives 3.4% (n = 340,000); AID 651820; note: potency is the fitted concentration of half-maximal effect; % is set by controls: 0 for no effect and ±100 for the full control effect
#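 After 44 h co-culture of compound, cells and HCVcc-Cre (~0.5 moi), substrate is added for 15 min at room temperature and luciferase measured over 15 sec. Cells were seeded at 1,000/well and pre-cultured 4 h.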
# AMA1-RON2 inh – disrupts binding of P. falciparum AMA1 to RON2; AlphaScreen AMA1-biotinylated RON2 peptide binding; Potency, µM (doses to about 58.2 µM), inactives show at the top dose activity change, negative = inhibition, usual class: inhibitors; actives 0.2% (n = 360,000); AID 720542;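 note: potency is the fitted concentration of half-maximal effect; 0% = vehicle wells and -100% = peptide control; nearly all actives have a fitted effect of over 45% in size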
#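 AMA1 (3D7) with his tag at 25 nM final met compounds first, then biotinylated RON2 peptide at 25 nM; detection used donor plus acceptor beads, 10 µg/mL apiece, read by AlphaScreen after 30 min at room temperature.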
# Shiga toxin inh – blocks Shiga toxin action in Vero cells | inhibition, % at 38.7 µM | actives 9.2% (n = 290,000) | Vero cells, Shiga toxin protein synthesis inhibition reporter | AID 2315; in the data active = inhibition mostly above about 28%, no sharp cut-off; inactive = mostly below about 43%; note: 0% is about no effect
# Pf growth 48h – inhibits P. falciparum growth in the first generation, 48 h; P. falciparum luciferase growth in erythrocytes, 48 h; Potency, µM (doses to about 28.7 µM), without a hit: at the highest dose activity change, negative = inhibition, usual class: inhibitors; actives 5.9% (n = 310,000); AID 504832; note: potency is the fitted concentration of half-maximal effect; % is set by controls: 0 for no effect and ±100 for the full control effect
#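 First compound was added to culture medium, then infected red cells at 0.1% parasitemia and 2% hematocrit (final). After incubation at 37 C under 5% CO2, luciferase detection reagent was dispensed and light output recorded.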
# * hit, by the source's call; ? = inconclusive; nt = no result given. Unless noted, calls come from the whole dose curve; as a rule, active = well fitted curve in the direction sought with a large enough effect; inconclusive = small, poorly fitted or top-dose-only effect, or another doubt; inactive = no such curve, though single readings can be large; an effect the other way counts as inactive or inconclusive.
SMILES,Pf growth 96h,Cycloheximide cs,HCV inh,AMA1-RON2 inh,Shiga toxin inh,Pf growth 48h
CCCCN1C(=S)NC[C@@H]1Cc1ccc(O)cc1,-9.5%,7.2*,13.3%,43.5%,-5.9,-1.0%
CN(C)C(=O)On1c(-c2ccccc2)nc2ccc(Cl)cc21,nt,38.8,?,-1.9%,28.2,-23.6%
COc1ccc2c(=O)c(C(=O)NCCc3ccccc3)c[nH]c2c1,-16.3%,24.9*,-3.6%,-4.2%,17.9*,2.0%
O=C(CNc1cccc(S(=O)(=O)N2CCCC2)c1)Nc1cccc(C(F)(F)F)c1,nt,nt,?,13.9%,nt,nt
Oc1c(C=Nc2ccccc2)sc(=S)n1Cc1ccccc1,25.0%,1.1,-17.0%,-21.8%,4.0,6.6%
CCCCCN(C(=O)CCC(=O)OC(C)C(=O)c1ccccc1)c1c(N)n(CCCC)c(=O)[nH]c1=O (stereo unspecified),43.2%,nt,1.3%,-14.9%,nt,35.5%
CCc1ccccc1N1C(=O)CN(Cc2cc(OC)c(OC)c(OC)c2)C1=S,?,-4.1,31.6µM*,-6.1%,-6.8,5.22µM*
O=C(NCC(=O)N(c1ccc(F)cc1)C(C(=O)NC1CCCCC1)c1cccnc1)c1ccco1 (stereo unspecified),-10.3%,-0.9,17.8%,6.8%,-7.3,5.1%
Cc1cc([N+](=O)[O-])nn1CC(=O)N/N=C/c1ccccc1O,?,23.8*,13.0%,101.0%,57.5*,?
Cc1ccc(C=Nc2ccccc2C(N)=O)cc1,58.6%,46.7*,3.9%,1.2%,71.0*,nt
S=c1[nH]nc(CCCc2n[nH]c(=S)o2)o1,-3.0%,-1.8,15.0%,29.3%,-21.3,-7.7%
O=C(c1ccc2oc(CCCc3ccccc3)nc2c1)N1CCCC(CCCO)C1 (stereo unspecified),?,29.9*,-12.8%,-1.9%,47.1*,-8.9%
Cn1cc(Br)c(C(=O)NC2CCCCCC2)n1,?,17.2*,-0.4%,-8.5%,55.5,26.8%
COC(=O)N(C)C[C@@H]1OCc2cn(nn2)CCCC(=O)N([C@@H](C)CO)C[C@H]1C,nt,nt,nt,12.2%,nt,nt
O=C(O)c1cccc(-n2nc(-c3ccc(Cl)c([N+](=O)[O-])c3)c3ccccc3c2=O)c1,?,-7.3,11.3%,-10.3%,14.3,?
COCC(=O)Oc1cc(-c2ccc(C)cc2C)c(OC(=O)COC)c(-c2ccc(C)cc2C)c1,nt,nt,nt,7.2%,nt,nt
Clc1ccc(CN2C3=NCCN3c3ccccc32)cc1Cl,-26.2%,-9.8,10µM*,-14.6%,-22.0,?
CCOC(=O)C1CCCN(C(=O)c2cc(S(=O)(=O)Nc3ccccc3OC)ccc2C)C1 (stereo unspecified),?,-1.6,10µM*,-15.4%,-4.3,?
Cc1ccc(CN2CCc3[nH]c(=S)[nH]c(=O)c3C2)cc1,-8.1%,-1.4,13.7%,76.6%,0.9,-8.8%
COc1ccc(NC(=O)NCCCN2CCc3ccccc3C2)cc1,19.2%,-1.9,-3.1%,-5.1%,9.7,10.2%
N#C/C(=C\c1cccnc1)c1nc2ccccc2[nH]1,?,36.2*,-10.0%,60.6%,57.4*,?
CCOC(=O)C1=CCN(S(=O)(=O)c2ccccc2Br)C1c1ccc(F)cc1 (stereo unspecified),nt,nt,nt,11.3%,nt,nt
C=CCn1cc(/C=N/Nc2nc3ccccc3[nH]2)c2ccccc21,82.7%,40.2*,?,-27.5%,74.3*,?
COc1ccccc1NC(=O)Nc1nnc(C(C)C)s1,125.8%,50.6*,-6.8%,-9.0%,74.6*,99.8%
Cc1ccc2nc(NC(=O)c3ccc(S(=O)(=O)N4CCCc5ccccc54)cc3)sc2c1,?,-0.7,?,14.8%,-11.0,?
SMILES,Pf growth 96h,Cycloheximide cs,HCV inh,AMA1-RON2 inh,Shiga toxin inh,Pf growth 48h
COc1ccc(/C=C2\SC(=O)N(CCC(=O)Nc3ccccc3)C2=O)cc1OC,-19.2%,-2.4,6.2%,12.7%,-1.7,0.5%
Cc1ccc(OCc2cc(C(=O)NCC3COCCO3)no2)cc1C (stereo unspecified),10.4µM*,40.7*,14.6%,-0.3%,41.8*,-5.6%
Cc1cccc(NC(=O)CSCC(=O)N(C)Cc2c(F)cccc2Cl)c1,13.1µM*,nt,?,8.5%,nt,?
CC(=O)Nc1cccc(-c2csc(C(O)c3ccc(F)cc3)n2)c1 (stereo unspecified),nt,nt,nt,12.3%,nt,nt
COc1ccc(C2C(C(=O)c3cccs3)=C(O)C(=O)N2c2cccc(C)n2)cc1OC (stereo unspecified),20.7%,19.5*,7.7%,-1.3%,31.7*,5.7%
Fc1ccc2nc(N3CCOCC3)sc2c1,104.9%,34.6*,-7.6%,-5.9%,107.5*,79.5%
